{
  "source": "PubChem BioAssay AID588345",
  "about": "(Broad Institute, 2011)",
  "note": "About 850 (65%) of roughly 1,300 compounds were called active. Roughly 1% stayed inconclusive and do not appear here. The rule behind the calls is not given here. So high a share suggests a set chosen from earlier hits. Only a sample is shown. A call without a number means that no potency is given here. Potency and affinity values are given separately.",
  "data": [
    {"target": "Dual specificity tyrosine-phosphorylation-regulated kinase 1A (Rattus norvegicus) (UniProt Q63470)", "experiment": "Dyrk1A enzyme activity inhibition – biochemical, cherry-pick, plate reader, 2124-01, dose response (AID 588345)", "conditions": "Dyrk1A kinase biochemical assay; series mostly up to 12 µM", "values": [
      {"smiles": "CCOC(=O)C1=C(C)OC(N)=C(C#N)C1c1cc2c(cc1Br)OCO2", "note": "(stereo not drawn)", "outcome": "inactive"},
      {"smiles": "COC(=O)c1nn(-c2ccc3c(c2)OCO3)cc1O", "outcome": "inactive"},
      {"smiles": "C=CCOC(=O)C1=C(C)NC(=O)NC1c1ccc(Cl)cc1", "note": "(stereo not drawn)", "outcome": "inactive"},
      {"smiles": "C=CCc1ccc(OCCOc2ccc(/C=N/n3cnnc3)cc2OCC)c(OC)c1", "outcome": "inactive"},
      {"smiles": "Cc1ccccc1C(=O)N1CCN(c2ccc(NC(=O)c3cccc(OC(C)C)c3)cc2)CC1", "outcome": "inactive"},
      {"smiles": "O=C(Nc1ccc(F)cc1F)c1csc(-c2ccncc2)n1", "outcome": "inactive"},
      {"smiles": "O=C(Nc1ccc(Cl)cc1)c1csc(-c2ccncc2)n1", "outcome": "inactive"},
      {"smiles": "c1ccc(-c2nnc3sc(Cc4cccs4)nn23)cc1", "outcome": "inactive"},
      {"smiles": "COC(=O)[C@]1(CC(C)C)N[C@H](c2ccc(-c3cccc(Cl)c3)cc2)[C@@H]2C(=O)N(C)C(=O)[C@@H]21", "outcome": "inactive"},
      {"smiles": "Cc1cccc(CNc2ncnc3ccc(-c4ccoc4)cc23)c1", "outcome": "inactive"},
      {"smiles": "CN(C)/C=C1/Oc2c(ccc3ccccc23)C1=O", "outcome": "inactive"},
      {"smiles": "COc1cc(-c2cn(S(=O)(=O)c3cccc4nsnc34)nc2N)cc(OC)c1OC", "outcome": "inactive"},
      {"smiles": "CCn1c2ccccc2c2cc(/C=N/O)ccc21", "outcome": "inactive"},
      {"smiles": "Cc1ccccc1NC(=O)CSc1[nH]c(=O)cc(C)c1C#N", "outcome": "inactive"},
      {"smiles": "CCN1CCN(Cc2ccc(NC(=O)c3ccc(C)c(NC(=O)c4csc(-c5ccncc5)n4)c3)cc2C(F)(F)F)CC1", "outcome": "inactive"},
      {"smiles": "Cn1c(-c2ccccc2)c(C=O)c2ccccc21", "outcome": "inactive"},
      {"smiles": "Cc1ccccc1NC(=O)C1CCCN1S(=O)(=O)c1ccc2c(c1)n(C)c(=O)c(=O)n2C", "note": "(stereo not drawn)", "outcome": "inactive"},
      {"smiles": "Cc1ccc(S(=O)(=O)/N=C2\\C=C(Nc3cccc(C(=O)O)c3)C(=O)c3ccccc32)c(C)c1", "outcome": "inactive"},
      {"smiles": "CCOC(=O)C[C@H]1c2cc(C(F)(F)F)ccc2S(=O)(=O)N1C(C)C", "outcome": "inactive"},
      {"smiles": "COc1ccc(-c2nn(-c3ccccc3)cc2CO)cc1", "outcome": "inactive"},
      {"smiles": "Cc1nc2c(c3c1[nH]c1ccccc13)C(=O)CC(C)(C)C2", "outcome": "inactive"},
      {"smiles": "CN(C)S(=O)(=O)c1ccc(Cl)c(C(=O)Nc2cccc3ncccc23)c1", "outcome": "inactive"},
      {"smiles": "OCC[C@@H]1C[C@H](O)[C@@H](O)[C@@]2(CCc3ccccc3CO2)O1", "outcome": "inactive"},
      {"smiles": "CC(=O)c1cccc(NC(=O)Nc2cccs2)c1", "outcome": "inactive"},
      {"smiles": "COC(=O)c1cc(NC(=O)Nc2cccc(Cl)c2)ccc1Cl", "outcome": "inactive"},
      {"smiles": "COc1ccc(S(=O)(=O)N(C)C[C@H]2Oc3ccc(NS(=O)(=O)c4cccs4)cc3CC(=O)N([C@H](C)CO)C[C@H]2C)cc1", "outcome": "inactive"},
      {"smiles": "CCOc1ccc(C2CC(c3cccc(OC)c3)Nc3nc(N)nn32)cc1", "note": "(stereo not drawn)", "outcome": "inactive"},
      {"smiles": "N#C/C(=C\\c1ccc(O)c(O)c1)C(=O)NCCc1ccccc1", "outcome": "inactive"}
    ]}
  ]
}
